# Test results from PubChem BioAssay (NCATS).
# Inconclusive results are not listed. A number with no mark means an inactive call. Activity calls are given as the source filed them. The call rests on the fitted dose curve; in most records, active means well fitted inhibition curve with a large enough effect; inconclusive means small, poorly fitted or top-dose-only effect; inactive means flat fitted curve, though single readings scatter.
# Key:
# CRL-7250 = normal cell line; assay: Cytotoxic Profiling of Annotated Libraries Using Quantitative High-Throughput Screening (AID 1296008); settings: Five cell lines viability, CellTiter-Glo ATP luminescence, 48-72 h; max response: hits give low values; further: potency means the concentration at half of the fitted maximal effect; on max response: on the % scale 0 is the no-effect control and ±100 the full control effect
# In short: (§1)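 Cytotoxicity was measured as CellTiter-Glo ATP luminescence, read after 10 min at room temperature. Compound treatment of the cells lasted 48 or 72 hr at 37 degrees Celsius in a qHTS format.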
# HEK293 = assay: as above; settings: Five cell lines viability, CellTiter-Glo ATP luminescence, 48-72 h; max response: hits give low values
# In short: as §1
# HaCat [1] = assay: as above; settings: Five cell lines viability, CellTiter-Glo ATP luminescence, 48-72 h; max response: hits give low values
# In short: as §1
# KB-3-1 = assay: as above; settings: Five cell lines viability, CellTiter-Glo ATP luminescence, 48-72 h; max response: hits give low values
# In short: as §1
# NIH3T3 = assay: as above; settings: Five cell lines viability, CellTiter-Glo ATP luminescence, 48-72 h; max response: hits give low values
# In short: as §1
# HACAT [2] = assay: qHTS assay to identify novel small-molecules to repurpose for Merkel cell carcinoma treatment (AID 1296009); settings: MCC and control cell lines, CellTiter-Glo viability, 72 h; at 44.8 µM (top of the series) unless noted
# In short: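 After compound transfer in DMSO, plates were kept 72 hr at 37 degree celsius. Luminescent ATP signal from CellTiter-Glo served as viability measure, normalized against DMSO and no-cell controls.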
# Further: nearly all actives have a fitted effect of over 60% in size.
Compound,max response (CRL-7250) [%],max response (HEK293) [%],outcome (HaCat [1]),max response (KB-3-1) [%],max response (NIH3T3) [%],outcome (HACAT [2]),outcome (NIH3T3),outcome (KB-3-1),outcome (CRL-7250),Potency (CRL-7250),Potency (HEK293)
CC1(C)CC2C3=CCC4[C@@]5(C)CC[C@H](OC6OCC(O)C(OC7OC(CO)C(O)C(O)C7O)C6O)C(C)(C)C5CC[C@@]4(C)[C@]3(C)C[C@H](O)[C@@]2(CO)[C@H](OC(=O)c2ccccc2)C1 (stereo partly drawn),-5.7,-22,inactive,-6.42,-2.6,inactive [at 9.27 µM],,,,,
CCC(C)C(N)C(=O)NCCN1CCOCC1 (stereo not drawn),-0.617,2.51,inactive,0.0309,,inactive,inactive,,,,
C/C=C(/C)C(=O)OC1CC(C)(C)CC2C3=CCC4C5(C)CCC(OC6OC(C)C(OC7OC(C(=O)O)C(O)C(OC8OC(CO)C(O)C(O)C8OC8OC(CO)C(O)C(O)C8O)C7O)C(O)C6O)C(C)(C)C5CCC4(C)C3(C)C(OC(=O)/C=C/C=C/C=C/CCC)C(OC(C)=O)C12CO (stereo not drawn),3.68,2.77,inactive,,,inactive [at 9.27 µM],inactive,inactive,,,
COc1cc(/C=C/C(=O)OC[C@H]2O[C@@H](OC3CC(C)=C(C(=O)O)C(C)(C)C3)[C@H](O)[C@@H](O)[C@@H]2O)cc(OC)c1O (stereo partly drawn),-3.13,-1.71,inactive,,,inactive [at 17.4 µM],inactive,inactive,,,
CCC(C)/C=C(C)/C=C/C1=CC2=C(Cl)C(=O)C(C)(OC(C)=O)C(=O)C2=CN1C(CCCN=C(N)N)C(=O)O (stereo not drawn),-3.35,3,inactive,7.97,-0.868,inactive [at 17.4 µM],,,,,
C=C1CC[C@@]2(OC1)O[C@H]1CC3[C@@H]4CC=C5C[C@@H](O)C[C@@H](O[C@@H]6OC[C@H](O)[C@H](O)[C@H]6O[C@@H]6O[C@@H](C)[C@H](O)[C@@H](O)[C@H]6O)[C@]5(C)C4CC[C@]3(C)[C@H]1[C@@H]2C (stereo partly drawn),,-17.1,inactive,,,inactive [at 17.4 µM],inactive,inactive,inactive,,
C=C(CO)C(=O)O[C@H]1C[C@@]23O[C@@H]2CC/C(=C/[C@H]2OC(=O)C(=C)[C@H]12)CO[C@H]3O,,-24.8,inactive,,2.84,inactive,,inactive,inactive,,
C=C1C(=O)OC[C@H]2C(C(=O)O)=CC3CC(C)(C)C[C@@]132 (stereo partly drawn),,4.17,inactive,,,inactive,inactive,inactive,inactive,,
COC(=O)C[C@H]1C(C)(C)[C@H](OC(=O)C(C)C)C2CC3=C4CC(=O)O[C@@H](c5ccoc5)[C@]4(C)CCC3[C@@]1(C)C2=O (stereo partly drawn),2.69,-10.8,inactive,-0.987,1.73,inactive [at 17.4 µM],,,,,
NC(=O)c1ccc(F)c2c1C[C@@H](N(C1CCC1)C1CCC1)CO2,,-5.17,inactive,4.79,3.88,inactive,,,inactive,,
CC(CNS(=O)(=O)C(C)C)c1ccc(-c2ccc(C#N)cc2)cc1 (stereo not drawn),,,inactive,-27.5,-14.2,inactive,,,,5.8 µM (active),7.31 µM (active)
C=C(C(=O)OC)[C@]12O[C@@](C)(CC[C@@]3(O)/C(=C\C)C(=O)O[C@]3(C)C[C@@H]1OC(=O)C(CO)CN1CCCC1C(=O)O)CC2=O (stereo partly drawn),,-8.55,inactive,,,inactive [at 17.4 µM],inactive,inactive,inactive,,
C[C@@]1(C(=O)O)CCC[C@@]2(C)C3=CC[C@H]4C[C@@]3(CC[C@H]12)CC4(O)CO (stereo partly drawn),-19,4.94,inactive,,,inactive,inactive,inactive,,,
C=C[C@]1(C)C[C@@H](OC(=O)CSC2C[C@H]3CC[C@@H](C2)N3C)[C@]2(C)[C@H](C)CC[C@]3(CCC(=O)[C@H]32)[C@@H](C)[C@@H]1O (stereo partly drawn),-0.484,,inactive,-17.7,,inactive,inactive,,,,1.46 µM (active)
C/C(=C\CO)CC/C=C(\C)C(=O)O[C@@H]1O[C@H](CO)[C@@H](O)[C@H](O)[C@H]1O,-4.11,1.04,inactive,,1.84,inactive,,inactive,,,
COC(=O)C1=COC(OC2OC(CO)C(O)C(O)C2O)C2C(C)C(OC(C)=O)C(OC(=O)c3ccccc3)C12 (stereo not drawn),-19.7,-48.1,inactive,,-45.7,inactive [at 17.4 µM],,inactive,,,
Cc1ccc(COC(=O)N2CC[C@@H](CNc3ncccn3)[C@@H](F)C2)cc1,-0.943,-31.7,inactive,-17.2,-18.5,inactive,,,,,
Cc1cc(C)c2nc(-c3ccccn3)cc(C(=O)Nc3ccc(S(=O)(=O)Nc4onc(C)c4C)cc3)c2c1,-3.09,-20.7,inactive,1.46,1.48,inactive,,,,,
